“And” between values parts separate entries of the source, which are not always exact repeats. Equal entries are not always repeated. The source made the active and inactive calls.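 Rule for the calls, unless noted: active = z-score of at least 1.8 in each of two replicates, scored against plate mean and spread of sample wells; inactive = the rest.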

Experiment [1] can be described thus: P. berghei load reduction in hepatocytes – cell-based, HepG2, luciferase luminescence, HepG2 viability, primary screen (AID 624349; in the data active = parasite load remaining mostly below about 12%, no sharp cut-off; inactive = mostly above about 10%;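 note: 100% = mean of DMSO negative control wells on the same plate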). The following applies: P. berghei liver stage in HepG2, luciferase luminescence, concentration not given here; parasite load remaining: stronger effect = lower value; viability: measured here: HepG2 viability without parasites.
The nature of experiment [2]: Wnt pathway potentiators raising nuclear beta-catenin – imaging, WNT3A-conditioned medium, mouse C2C12, NPC library, primary screen (AID 1117326; in the data active = nuclear beta-catenin stimulation mostly above about 4.2%, no sharp cut-off; inactive = mostly below about 10%). The following applies: stronger effect = higher value.
Experiment [3] can be described thus: stimulators of insulin release from INS-1E, primary screen, cell-based, 5 mM glucose, NPC library (AID 1117329;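 active = compound raises insulin release from rat beta cells at 5 mM glucose, no numeric limit stated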). The following applies: rat INS-1E insulin secretion, at 10 µM, stronger effect = higher value.
Experiment [4] can be described thus: growth inhibition of GSK3B-pretreated HCT116 cells – cell-based, CellTiter-Glo, 0.2 to 20 µM (AID 1117336;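 active = compounds lowering colon cancer cell viability after pretreatment blocking the GSK3B kinase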). The following applies: HCT116 viability after GSK3B inhibitor, at 20 µM, stronger effect = higher value. A general note: ATP-based viability assays read luminescence as a measure of living cells.
A short description of experiment [5]: inhibition of endothelial tube formation, primary screen, imaging, VEGF stimulated, CD31 staining, tube area, NPC library (AID 1117340;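 active = compound that reduces growth-factor-driven endothelial tube area in a mixed cell culture, no cutoff stated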). The following applies: VEGF-stimulated ADSC/ECFC co-culture, at 10 µM, stronger effect = higher value.
Experiment [6] in a line: GLP1 release stimulators, primary, NCI-H716, NPC library (AID 1117341;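 active = compound raises GLP1 secretion from the human gut endocrine cells, with no numeric limit stated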). The following applies: NCI-H716 cells, at 10 µM, stronger effect = higher value.
Experiment [7] in a line: HCT116 colon cancer cell growth inhibition, primary screen, CellTiter-Glo luminescence, NPC library (AID 1117342;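 active = compounds that lower survival of HCT116 colon cancer cells in the luminescence readout, no numeric limit stated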). The following applies: at 20 µM (top of the series).
Experiment [8] in a line: reduced SW480 viability measured with CellTiter-Glo, NPC library, primary (AID 1117343;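 active = compounds that lower viability of the colon cancer cells in the luminescence readout, with no numeric limit stated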). The following applies: CellTiter-Glo luminescence; at 20 µM (top of the series).
The nature of experiment [9]: NPC library primary testing for decreased DLD-1 cell viability via CellTiter-Glo (AID 1117346;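 active = compounds that lower survival of DLD-1 colon cancer cells in the luminescence readout, no cutoff given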). The following applies: DLD-1 viability, CellTiter-Glo luminescence; at 20 µM (top of the series).
Experiment [10] is described as follows: viability loss with induced miR-34 in A549 – imaging, A549 dox-inducible miR-34, nuclei and caspase counts, primary screen (AID 1347080;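 active = compounds whose cell count with miR-34 switched on is under 0.7 times the count with it off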). The following applies: A549 miR-34 inducible, Hoechst nuclei count, 48 h.
Experiment [11] can be described thus: galactose survival enhancers in mitochondrial complex I cybrids – cell-based, galactose medium, ATP luminescence, primary screen (AID 1645843).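 Note: positive z means more ATP and so rescue of galactose-driven cybrid death.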 The following applies: complex I mutant cybrid cells, 72 h, stronger effect = higher value.
Experiment [12] is described as follows: EMT-state selective cytotoxicity in co-culture – imaging, PC-3E GFP, TEM4-18 mCherry, primary screen (AID 1345086;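 active = compounds killing one labelled cell type while sparing the other, by normalised counts and ratio limits, not self-fluorescent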;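 for all read-outs here: cells exposed to compound for 72 h before imaging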;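 for red/green cell ratio (normalised): normalised mesenchymal count divided by normalised epithelial count so high means epithelial killing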). The following applies: PC-3E GFP / TEM4-18 mCherry co-culture, imaging cell counts, at 1 µM; for red/green cell ratio (normalised): actives lie on both sides.
Experiment [13] relates to Aerobactin synthetase IucA (Klebsiella pneumoniae hvKP1). In words: IucA enzyme inhibition, primary screen, biochemical, Spectrum library (AID 1346200; call rule not given here;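 note: 100% = wells without compound and 0% = wells lacking enzyme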). The following applies: malachite green pyrophosphate, A620, at 8 µM, stronger effect = lower value.
In experiment [14] the target is NAD(+) hydrolase SARM1 (Homo sapiens) (UniProt Q6SZW1). In words: blocking NAD cleavage by SARM1 SAM-TIR – cell lysate, NAD-Glo luminescence (AID 1508614;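 active = compound whose remaining NAD level is above about 45 nM, limit read from the data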;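 note: higher remaining NAD means stronger inhibition of SARM1 NADase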). The following applies: SAM-TIR HEK293T lysate NADase, at 1 µM, stronger effect = higher value.
Experiment [15] concerns the target Mitogen-activated protein kinase 7 (Homo sapiens) (UniProt Q13164). In words: Gal4-ERK5 driven luciferase induction – cell-based, HTS, primary screen (AID 1508626;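 active = luciferase signal above three times the same-plate solvent-only control wells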;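 note: luciferase driven by Gal4-ERK5 fusion binding five Gal4 sites before minimal TATA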). The following applies: HeLa Gal4-ERK5 transactivation, 18 h, at 5 µM, stronger effect = higher value.
Experiment [16] is described as follows: MELAS cybrid and Rieske KO viability enhancers – cell-based, MELAS cybrids, Rieske KO mouse fibroblasts, CellTiter-Glo, primary screen (AID 1508586;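 active = mean z-score across replicates of 1.96 or higher in either the MELAS or the Rieske mutant cell line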;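 note: z relative to plate mean and SD of compound and empty wells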). The following applies: low glucose.
A short description of experiment [17]: yeast 75Q aggregation reduction – 75Q-TubU reporter (AID 1593). The following applies: Yeast 75Q polyglutamine aggregation reporter.
The nature of experiment [18]: blockers of cytochrome c efflux from mitochondria – biochemical, purified mitochondria (AID 1603).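 Note: mouse liver mitochondria challenged with calcium chloride; signal normalized to the plate average as 100%.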 The following applies: stronger effect = lower value.
The nature of experiment [19]: polyglutamine aggregate formation blockers (AID 1604). The following applies: polyglutamine-induced protein aggregation inhibition assay; stronger effect = higher value; tested at 2.5 µM.
Setting [20] is: measured here: relative caspase fold change +Dox/-Dox.
Where [21] appears, read: measured here: total cells with miR-34 induction, stronger effect = lower value.
The mark [22] stands for this setting: measured here: total cells without miR-34 induction.
Setting [23] is: measured here: epithelial PC-3E GFP cell survival.
Setting [24] is: measured here: mesenchymal TEM4-18 mCherry cell survival.
Where [25] appears, read: MELAS cybrid survival, CellTiter-Glo 48 h, stronger effect = higher value.
The mark [26] stands for this setting: Rieske KO mouse fibroblast survival, CellTiter-Glo 72 h.

Sequence of NAD(+) hydrolase SARM1 (Homo sapiens) (Q6SZW1 whole entry, looked up, the tested form may be a part): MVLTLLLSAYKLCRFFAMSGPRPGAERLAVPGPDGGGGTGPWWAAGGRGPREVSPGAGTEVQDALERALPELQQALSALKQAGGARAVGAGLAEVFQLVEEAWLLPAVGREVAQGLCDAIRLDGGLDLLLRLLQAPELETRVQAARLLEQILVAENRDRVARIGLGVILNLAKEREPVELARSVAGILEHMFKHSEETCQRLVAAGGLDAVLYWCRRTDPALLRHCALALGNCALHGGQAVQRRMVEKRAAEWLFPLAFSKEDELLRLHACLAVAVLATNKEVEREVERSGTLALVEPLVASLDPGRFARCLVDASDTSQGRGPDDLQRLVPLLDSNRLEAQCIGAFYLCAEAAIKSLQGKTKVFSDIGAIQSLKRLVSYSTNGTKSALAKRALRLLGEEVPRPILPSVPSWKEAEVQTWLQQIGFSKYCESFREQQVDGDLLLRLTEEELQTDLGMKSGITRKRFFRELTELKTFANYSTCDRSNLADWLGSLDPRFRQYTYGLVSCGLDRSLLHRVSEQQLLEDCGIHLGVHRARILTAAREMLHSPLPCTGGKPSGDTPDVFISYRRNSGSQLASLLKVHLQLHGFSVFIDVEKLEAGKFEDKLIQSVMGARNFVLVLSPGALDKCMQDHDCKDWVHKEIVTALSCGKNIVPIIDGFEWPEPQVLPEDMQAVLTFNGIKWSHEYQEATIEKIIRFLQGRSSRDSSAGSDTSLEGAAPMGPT
Sequence of Mitogen-activated protein kinase 7 (Homo sapiens) (Q13164 whole entry, looked up, the tested form may be a part): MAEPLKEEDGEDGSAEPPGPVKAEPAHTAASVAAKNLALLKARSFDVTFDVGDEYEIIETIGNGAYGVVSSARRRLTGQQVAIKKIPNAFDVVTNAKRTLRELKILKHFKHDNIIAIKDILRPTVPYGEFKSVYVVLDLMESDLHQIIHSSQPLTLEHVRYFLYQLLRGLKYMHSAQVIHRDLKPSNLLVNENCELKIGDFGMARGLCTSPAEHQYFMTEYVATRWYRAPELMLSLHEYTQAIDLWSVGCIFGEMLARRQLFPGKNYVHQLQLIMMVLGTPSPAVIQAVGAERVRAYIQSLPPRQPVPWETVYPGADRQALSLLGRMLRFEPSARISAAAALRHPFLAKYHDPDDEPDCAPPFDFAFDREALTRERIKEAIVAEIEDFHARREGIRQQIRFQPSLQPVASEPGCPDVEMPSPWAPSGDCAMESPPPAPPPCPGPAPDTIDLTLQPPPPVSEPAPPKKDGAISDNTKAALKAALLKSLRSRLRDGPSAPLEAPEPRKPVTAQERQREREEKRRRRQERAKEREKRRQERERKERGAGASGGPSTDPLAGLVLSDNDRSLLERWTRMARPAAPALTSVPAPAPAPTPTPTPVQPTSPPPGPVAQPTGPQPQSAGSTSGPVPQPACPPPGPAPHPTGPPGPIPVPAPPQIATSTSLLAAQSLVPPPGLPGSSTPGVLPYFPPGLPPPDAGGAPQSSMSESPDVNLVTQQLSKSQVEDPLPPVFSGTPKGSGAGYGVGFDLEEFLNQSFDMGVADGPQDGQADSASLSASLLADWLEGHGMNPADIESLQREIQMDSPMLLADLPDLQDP

Take `CN1C(=O)COc2c(C(=O)NC3CN4CCC3CC4)cc(Cl)cc21` (stereo not given): the parasite load remaining in experiment [1] was 118% (inactive). Moreover, the viability – broadly, a read-out of living cells in per cent, often relative to untreated cells – in [1] came to 75.1%. For the same compound, the nuclear beta-catenin stimulation in [2] (at 10 µM) was 3.8% (inactive); in [2] (stimulation, at 2 µM), 3.8%. Moreover, in experiment [3], the insulin secretion stimulation is 1.3% (inactive). The viability decrease in experiment [4] is -9.5% (inactive). Further, in experiment [5], the tube area decrease was -0.8% (inactive). In addition, the GLP1 secretion stimulation in [6] was 0% (inactive). Besides, the inhibition of viability in experiment [7] is 5.23% (inactive). For the same compound, the results for the viability decrease (inhibition) in [8] and in [9] were 18.3% (inactive) and -7.8% (inactive), respectively. The fold change was 0.858 (inactive) in [10] (stronger effect = lower value) and 1.27 in experiment [10] (setting [20]). Further, the cell count in [10] (setting [21]) turned out to be 8690; in [10] (setting [22]), 10100. In experiment [11], the z-score is 0.255 (inactive).
Take `N#Cc1nn(-c2c(Cl)cc(C(F)(F)F)cc2Cl)c(N)c1S(=O)C(F)(F)F` (stereo not given): in experiment [1], the parasite load remaining was 148% (inactive) and 35.4% (inactive). Besides, the viability in experiment [1] is 82.8% and 121%. Besides, the nuclear beta-catenin stimulation in [2] (at 10 µM) was 6.4% (inactive); in [2] (stimulation, at 2 µM), 2.1%. The insulin secretion stimulation in experiment [3] is 0.5% (inactive). Also, the viability decrease in experiment [4] is -53.1% (inactive). Moreover, in experiment [5], the tube area decrease is 9.4% (inactive). Moreover, in experiment [6], the GLP1 secretion stimulation is -1.4% (inactive). The inhibition of viability in experiment [7] is 17.3% (inactive). In addition, the viability decrease (inhibition) in experiment [8] is 42.7% (inactive); in [9] it was 6.4% (inactive). Besides, the red/green cell ratio (normalised) in [12] was 0.9 (inactive). In addition, the normalised cell number in experiment [12] (setting [23]) is 1; in [12] (setting [24]), 0.9. For the same compound, the activity remaining in experiment [13] is 115% (inactive). Also, the fold change in experiment [10] (stronger effect = lower value) is 0.962 (inactive) and 0.928 (inactive); in experiment [10] (setting [20]), 1.07 and 3.63. Further, the cell count in experiment [10] (setting [21]) is 4080 and 11800; in experiment [10] (setting [22]), 4240 and 12700. In experiment [14], the remaining NAD was 10 nM (inactive). Moreover, the luciferase signal in experiment [15] was 40 AU (inactive).
Take `C#CCN(C)[C@H](C)Cc1ccccc1`: the nuclear beta-catenin stimulation is -2% (inactive) in experiment [2] (at 10 µM) and 0.7% in experiment [2] (stimulation, at 2 µM). For the same compound, the insulin secretion stimulation in experiment [3] is 1.2% (inactive). Moreover, the viability decrease in experiment [4] is 1.9% (inactive). The tube area decrease in [5] was -3.8% (inactive). In experiment [6], the GLP1 secretion stimulation is 1.9% (inactive). For the same compound, in [7], the inhibition of viability was 6.37% (inactive). The viability decrease (inhibition) in experiment [8] was 10.9% (inactive); in experiment [9], 8.8% (inactive). In addition, the z-score was -1.17 (inactive) and -0.00892 (inactive) in experiment [16] (setting [25]); -0.0749 and -0.112 in [16] (setting [26]); 1.24 (inactive) and 0.63 (inactive) in experiment [11]. Also, the remaining NAD in experiment [14] was 10 nM (inactive).
As for `COc1ccc(C(=O)N2CCCC2=O)cc1`, the score in experiment [17] was determined as 0.89. For the same compound, the cytochrome c release ratio in [18] came out at 0.98. Further, in [19], the inhibition of aggregation was found to be 60.5%. For the same compound, in [1], the parasite load remaining was 27.9% (inactive) and 46.2% (inactive). Further, the viability in [1] was 90.5% and 108%. The nuclear beta-catenin stimulation is 0.6% (inactive) in experiment [2] (at 10 µM) and 1.5% in experiment [2] (stimulation, at 2 µM). Moreover, the insulin secretion stimulation in experiment [3] is -0.2% (inactive). Also, the viability decrease in experiment [4] was -7.2% (inactive). Further, in [5], the tube area decrease is -6.9% (inactive). Besides, the GLP1 secretion stimulation in experiment [6] was -1% (inactive). Besides, the inhibition of viability in experiment [7] was -1% (inactive). Moreover, the results for the viability decrease (inhibition) in experiment [8] and in [9] were 8.2% (inactive) and 2.2% (inactive), respectively. In addition, the red/green cell ratio (normalised) in [12] was 1.03 (inactive). Moreover, the normalised cell number in [12] (setting [23]) turned out to be 1.3; in experiment [12] (setting [24]) it was 1.35. Further, the activity remaining in experiment [13] was 112% (inactive). Further, the z-score was 0.14 (inactive) and 0.301 (inactive) and -1.05 (inactive) in [16] (setting [25]); 1 and 0.247 and -0.762 in experiment [16] (setting [26]); 0.545 (inactive) and 0.9 (inactive) and 0.65 (inactive) in experiment [11]. Further, the remaining NAD in experiment [14] is 10 nM (inactive). For the same compound, the luciferase signal in experiment [15] is 60 AU (inactive).
`CC1Sc2c(C(=O)O)c(=O)c3cc(F)c(N4CCNCC4)cc3n21` (stereo not given): the nuclear beta-catenin stimulation in experiment [2] (at 10 µM) was -0.2% (inactive); in experiment [2] (stimulation, at 2 µM) it was 2.5%. Moreover, the insulin secretion stimulation in [3] was 1.4% (inactive). Also, the viability decrease in experiment [4] is 43.4% (inactive). Further, the tube area decrease in experiment [5] was -8.5% (inactive). Besides, the GLP1 secretion stimulation in [6] is 2.3% (inactive). In addition, the inhibition of viability in experiment [7] was 50.6% (active). Moreover, the viability decrease (inhibition) was 40.9% (inactive) in experiment [8] and 40.8% (inactive) in experiment [9]. Moreover, the red/green cell ratio (normalised) in [12] (counts scaled to control wells, 1 = unselective) is 1.16 (inactive). For the same compound, the normalised cell number in [12] (setting [23]) is 1; in experiment [12] (setting [24]) it was 1.16.

The values are drawn from PubChem BioAssay.
